# Screening data (PubChem BioAssay)
# KCNQ2 block = rat KCNQ2 potassium channel inhibitors, primary screen, cell-based, CHO-K1, FluxOR thallium flux, B-score; Potassium voltage-gated channel subfamily KQT member 2 (Rattus norvegicus), O88943; 20 min; stronger effect = lower value; B-score at 10 µM; 310,000 tested, 1.1% active; AID 2156, 2009;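 active = fluorescence ratio B-score at most minus 3 library SDs, with starting brightness B-score within 2 library SDs, cut at about -5.5 in these data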
# Target sequence (O88943 whole entry, looked up): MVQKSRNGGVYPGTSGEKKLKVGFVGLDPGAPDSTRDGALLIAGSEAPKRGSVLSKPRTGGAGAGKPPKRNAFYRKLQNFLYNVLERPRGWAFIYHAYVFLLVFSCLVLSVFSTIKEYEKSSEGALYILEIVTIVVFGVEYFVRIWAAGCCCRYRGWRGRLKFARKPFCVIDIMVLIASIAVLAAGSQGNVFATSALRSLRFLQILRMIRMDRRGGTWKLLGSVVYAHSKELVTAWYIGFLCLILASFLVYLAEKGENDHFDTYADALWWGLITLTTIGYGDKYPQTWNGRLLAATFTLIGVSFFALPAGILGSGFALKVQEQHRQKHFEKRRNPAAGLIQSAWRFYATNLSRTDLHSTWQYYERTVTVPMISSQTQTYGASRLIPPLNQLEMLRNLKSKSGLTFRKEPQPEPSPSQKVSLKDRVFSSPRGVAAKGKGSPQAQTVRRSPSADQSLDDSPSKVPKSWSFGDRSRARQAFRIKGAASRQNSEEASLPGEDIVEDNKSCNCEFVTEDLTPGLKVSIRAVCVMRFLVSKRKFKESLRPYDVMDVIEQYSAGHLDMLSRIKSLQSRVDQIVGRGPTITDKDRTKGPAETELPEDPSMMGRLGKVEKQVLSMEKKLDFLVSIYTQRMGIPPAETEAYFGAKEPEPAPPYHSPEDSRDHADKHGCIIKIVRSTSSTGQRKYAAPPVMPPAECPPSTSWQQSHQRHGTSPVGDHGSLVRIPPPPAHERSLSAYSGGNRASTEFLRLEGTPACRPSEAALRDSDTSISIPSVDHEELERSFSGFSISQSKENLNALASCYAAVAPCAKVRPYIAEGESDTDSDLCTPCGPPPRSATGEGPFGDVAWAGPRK
# KCNQ2 enhance = potentiators of rat KCNQ2 potassium channel; CHO-K1 KCNQ2, FluxOR thallium flux fluorescence; stronger effect = higher value; B-score at 10 µM; 310,000 tested, 0.54% active; AID 2239, 2010;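 active = fluorescence ratio B-score at least 3 SD of library B-scores, with initial fluorescence B-score within 3 of them, cut at about 5.3 in these data; same plate scores as AID 2156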;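 note: B-score of peak minus minimum over baseline fluorescence ratio after K+ and Tl+ stimulus; positive B-score means potentiation of KCNQ2 with more thallium influx and brighter signal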
# Kir21 conf inh = mouse Kir2.1 channel blockers, retest, confirmation, cell-based, FluxOR thallium flux, duplicate; shares compounds with KCNQ2 enhance; Kir2.1-expressing cells, FluxOR thallium flux fluorescence; stronger effect = lower value; Tl flux remaining, % of negative control (stronger effect = lower value), % at 10 µM; 2,300 tested, 41% active; AID 2032, 2009;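 active = Primary-screen hit whose thallium flux fell at least 3 control SD below untreated wells in both duplicates, with normal baseline fluorescence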;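 note: 0% = blank wells without stimulus and 100% = stimulated no-compound controls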
# HEK293 Tl flux = parental HEK293 activity in Kir2.1 inhibitor counter-screen | shares compounds with KCNQ2 enhance | 2,300 tested, 19% active | AID 2105 | parental HEK293 cells, FluxOR thallium flux fluorescence; 0% = unstimulated blank wells | FluxOR signal as % of negative control (100 = no effect), % at 10 µM;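 active = dye signal at least 3 control SD above or below untreated wells in both duplicates, raw fluorescence within 3, either direction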;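 note: percent is based on the flux ratio of peak minus minimum fluorescence over baseline F0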
# CHO-K1 Tl ctr = nonspecific thallium flux increase in parental CHO-K1, confirmation, counter-screen for KCNQ2 potentiator project, cell-based, FluxOR thallium flux, duplicate; AID 2282, 2010; 1,200 tested, 43% active; activity increase over 3SD of controls, % at 10 µM; parental CHO-K1 cells, FluxOR thallium flux fluorescence; zero = vehicle mean+3SD, 100% = vehicle-minus-blank window; shares compounds with KCNQ2 enhance;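 active = signal rise of at least 3 SD above the untreated control mean, in both duplicate wells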;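 note: counter screen of KCNQ2 potentiator hits so any rise reflects channel-independent effects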
# KCNQ1 pot spec = human KCNQ1 channel potentiation off-target, confirmation, selectivity assay for KCNQ2 potentiator project, cell-based, CHO, FluxOR thallium flux; 1,200 tested, 28% active; activation over 3SD threshold, % at 10 µM; CHO KCNQ1 stable, FluxOR thallium flux fluorescence; beyond 3SD, as % of vehicle-control signal; shares compounds with KCNQ2 enhance;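 active = fluorescence ratio rise of at least 3 SD of vehicle wells above their mean, in both replicate wells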;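 note: 0% = vehicle mean plus 3 SD and 100% = vehicle minus unstimulated blank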
# KCNQ2 pot confirm = rat KCNQ2 channel potentiators, confirmation, cell-based, CHO, FluxOR thallium flux, duplicate; shares compounds with KCNQ2 enhance; CHO-KCNQ2 cells, FluxOR thallium flux fluorescence; potentiation, less the hit threshold, % at 10 µM; 1,200 tested, 68% active;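 active = fluorescence ratio rising 3 SD or more over the vehicle control mean in both replicates, plus primary screen hit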;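 note: peak minus minimum thallium fluorescence divided by baseline after K/Tl stimulus; 0% = vehicle mean plus 3 SD and 100% = vehicle minus unstimulated blank difference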
# Kir2-1 sel = mouse Kir2.1 channel activation off-target, confirmation, selectivity assay for KCNQ2 potentiator project, cell-based, HEK293, FluxOR thallium flux | AID 2345, 2010 | HEK293 Kir2.1, FluxOR thallium flux fluorescence | shares compounds with KCNQ2 enhance | activity over 3SD threshold, % at 10 µM | 1,200 tested, 2% active;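 active = fluorescence ratio rise of at least 3 SD above the vehicle-control mean, seen in both replicates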;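 note: 0% = vehicle mean plus 3 SD and 100% = vehicle minus no-stimulus blank window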
# KCNQ2 W236L MoA = potentiators of retigabine-insensitive KCNQ2 W236L, mechanism study for KCNQ2 potentiator project, cell-based, rat KCNQ2 W236L, CHO, automated patch clamp | current increase over 3SD of negative controls (%), stronger effect = higher value, % at 25 µM | automated patch clamp current | shares compounds with KCNQ2 enhance | AID 2558, 2010 | 940 tested, 10% active;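 active = current increase at least 3 SD of the untreated controls above them in both duplicate recordings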
# Starred values were filed as active, the others as inactive; i = inactive; / = no result shown. Shown are actives, neighbours in structure and some others; about 1.6% of the full set was active somewhere.
SMILES,KCNQ2 block,KCNQ2 enhance,Kir21 conf inh,HEK293 Tl flux,CHO-K1 Tl ctr,KCNQ1 pot spec,KCNQ2 pot confirm,Kir2-1 sel,others
Cc1ccc(OCC(=O)NC2CCCc3ccccc32)c(C)c1 (centres undefined),i,/,/,/,/,/,/,/,
Cc1[nH]c2ccccc2c1C(=O)C(=O)N1CCN(c2cccc(Cl)c2)CC1,i,0.1,/,/,/,/,/,/,
O=C(/C=C/c1ccc(F)cc1)N1CC[C@@]2(O)CCCC[C@H]2C1,i,1.5,/,/,/,/,/,/,
CCOC(=O)c1c(N)sc(-c2ccccc2)c1C,i,/,/,/,/,/,/,/,
CCN(C(=O)CN(C)Cc1cccc(Cl)c1Cl)c1c(N)n(Cc2ccccc2)c(=O)[nH]c1=O,i,0.05,/,/,/,/,/,/,
NS(=O)(=O)c1ccc(CNC(=O)NC23CC4CC(CC(C4)C2)C3)cc1,i,0.67,/,/,/,/,/,/,
CCN1/C(=C/c2ccc3ccccc3[n+]2CCCS(=O)(=O)[O-])C=Cc2cc(C)ccc21,i,0.41,/,/,/,/,/,/,
Cc1ccc(-n2nnnc2C(Cl)c2nnnn2-c2ccc(C)cc2)cc1,i,/,39%*,i,/,/,/,/,
CCCCn1c(N)c(N(CCOC)C(=O)COc2ccc(OCC)cc2)c(=O)[nH]c1=O,i,0.94,/,/,/,/,/,/,
O=C(NCc1ccc(OC(F)(F)F)cc1)C1CCC(=O)N(C2CC2)C1 (centres undefined),i,/,/,/,/,/,/,/,
Cc1c(CCOC(=O)c2cc([N+](=O)[O-])cc([N+](=O)[O-])c2)sc[n+]1CC(=O)c1ccccc1,i,0.27,/,/,/,/,/,/,
Cn1c(CNC(=O)c2ccc(F)cc2)cc2ccccc21,i,6.5*,i,i,0,78*,0,-27,KCNQ2 W236L MoA=i
Cc1ccccc1Nc1nc(N)c2ccccc2n1,i,0.58,/,/,/,/,/,/,
COc1cc(NC(=O)C(c2ccccc2)c2ccccc2)c(C(=O)O)cc1OC,i,0.39,/,/,/,/,/,/,
Cc1ccc(C2CC2C(=O)NNC(=S)Nc2cccc(Cl)c2)cc1 (centres undefined),i,18*,i,i,-2,-5,84*,-36,KCNQ2 W236L MoA=i
COc1cc(C(=S)N2CCOCC2)ccc1OS(=O)(=O)c1ccccc1[N+](=O)[O-],i,1.4,/,/,/,/,/,/,
Cc1cccc(C(=O)NNC2=C(C(=O)C(F)(F)F)CCC2)c1O,i,6.6*,i,i,-7,-16,33*,-44,KCNQ2 W236L MoA=i
CC1(C)Cc2c(c(N3CCOCC3)nc3snc(NC(=O)c4ccccc4)c23)CO1,i,8.6*,i,i,-13,-15,28*,-18,KCNQ2 W236L MoA=i
CCOc1cc(/C=N/O)ccc1OS(=O)(=O)c1ccc(C)cc1,i,0.06,48%*,i,/,/,/,/,
CCc1nnc(NS(=O)(=O)c2ccc(N=Cc3c(C)[nH]n(-c4ccc(Cl)cc4)c3=O)cc2)s1,i,2.1,/,/,/,/,/,/,
S=c1nc(COc2ccccc2)[nH]c2ccccc12,i,20*,i,479%*,1.8*,-11,63*,-15,KCNQ2 W236L MoA=i
CCOc1cc(CNCCO)cc(Br)c1OCc1cccs1,i,0.12,23%*,i,/,/,/,/,
CC(C)(C)n1nc2c(c1NC(=O)c1cc(Cl)ccc1[N+](=O)[O-])CS(=O)(=O)C2,i,0.25,/,/,/,/,/,/,
CCCN(CCC)c1nc(-c2ccccn2)nc2ccccc12,i,/,/,/,/,/,/,/,
Clc1ccc(-c2csc3ncnc(Cl)c23)cc1,i,0.92,/,/,/,/,/,/,
SMILES,KCNQ2 block,KCNQ2 enhance,Kir21 conf inh,HEK293 Tl flux,CHO-K1 Tl ctr,KCNQ1 pot spec,KCNQ2 pot confirm,Kir2-1 sel,others
Cc1noc(C)c1-c1ccc2nc[nH]c(=O)c2c1,i,1.1,/,/,/,/,/,/,
CCN(c1nc(N)c(C(=O)N=C(N)N)nc1Cl)C(C)C,i,5.3*,42%*,i,9.8*,-9,-2,-94,KCNQ2 W236L MoA=i
CCSc1nc(O)cc(=O)[nH]1,i,/,/,/,/,/,/,/,
COc1cccc(CNc2ccc3[nH]c(=O)[nH]c3c2)c1OCc1ccccc1F,i,5.1,66%*,i,/,/,/,/,
Cc1ccc(S(=O)(=O)c2c(N)n(NC(=O)c3ccccc3C)c3nc4ccccc4nc23)cc1,i,5.3,i,i,98*,-8,-3,-39,KCNQ2 W236L MoA=i
CC(=O)c1ccc(NC(=O)CSc2cn[nH]n2)cc1,i,/,/,/,/,/,/,/,
Oc1ccc2ccccc2c1/C=N/c1nc2c(s1)CCCC2,i,/,/,/,/,/,/,/,
Clc1cccc(CSc2nccn2-c2ccccc2)c1,i,/,64%*,i,/,/,/,/,
COc1ccccc1C(=O)Nn1c(C2CCC2)nc2ccccc2c1=O,i,/,/,/,/,/,/,/,
COc1cc(/C=N/O)ccc1OCc1ccc(Cl)cc1,i,/,/,/,/,/,/,/,
CCCCn1c(N)c(N(CCOC)C(=O)COC(=O)CCOc2ccccc2)c(=O)[nH]c1=O,i,/,i,i,/,/,/,/,
CN1CCN(CCCN2c3ccccc3Sc3ccc(Cl)cc32)CC1,-9.1*,-9.1,14%*,i,/,/,/,/,
COc1cccc(/C=N/n2c(SC)nnc2-c2ccccc2)c1OC,i,/,/,/,/,/,/,/,
COc1cc(/C(O)=C(\C#N)c2nc3ccccc3[nH]2)cc(OC)c1OC,i,/,/,/,/,/,/,/,
O=C(CCNS(=O)(=O)c1cccc2nonc12)NC1CCCCC1,i,0.78,/,/,/,/,/,/,
CCCCc1cc(O)c(CCCC)c(O)c1,i,8.7*,/,/,-16,-15,38*,-55,KCNQ2 W236L MoA=i
O=C(Nc1cc(S(=O)(=O)N2CCCCC2)ccc1N1CCCCC1)C1CC1,i,/,/,/,/,/,/,/,
S=c1[nH]c2cc(-c3ccccc3)ccc2o1,i,18*,i,500%*,-17,-6,100*,3.9*,KCNQ2 W236L MoA=i
CN(C)S(=O)(=O)Nc1cccc(NC(=O)CC23CC4CC(CC(C4)C2)C3)c1,i,7.8*,i,i,7.1*,6.3*,-7,-30,KCNQ2 W236L MoA=i
C/C(=N\NC(=O)CNc1cccc(C(F)(F)F)c1)c1ccc(Br)cc1,i,/,/,/,/,/,/,/,
Cc1cccc(OCC(=O)NCC(=O)N/N=C/c2cc(Br)cc(Br)c2O)c1,i,10*,i,i,6.9*,0.7*,-12,-27,
